Screens from PubChem BioAssay.
Hits are enriched below; roughly 1.3% of the tested compounds scored in any of these assays.
GALK inhibitor: galactokinase (human) inhibition; P51570; Purified GALK, Kinase-Glo residual ATP luminescence; Potency, µM (highest dose often 57.5 µM), most hits filed as inhibitors; 0.007% of 270,000 active; AID 1868
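Human GALK (5 nM) with 35 uM ATP and 100 uM galactose in 20 mM HEPES pH 8.0, 5 mM MgCl2, 60 mM NaCl, 1 mM DTT, 0.01% BSA. After 1 h at room temperature, leftover ATP was read by Kinase-Glo Plus luminescence.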
TrxR1 substrate: substrates of rat thioredoxin reductase 1. O89049. purified TrxR1 substrate turnover, NADPH consumption readout. Potency, µM (titrated, usually from 114 µM). 0.01% of 390,000 active; further: nearly all actives have a fitted effect of over 50% in size
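Rat TrxR1, dispensed at 90 nM, was prereduced with 400 uM NADPH (final) for 5 min at ~22 deg C, then incubated with compound 15 min before 400 uM selenite. A first-read NADPH fluorescence drop versus no-compound background flagged substrates.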
Anesthetic bind: binds horse apoferritin like a general anesthetic | P02791 | apoferritin/1-aminoanthracene competitive binding, fluorescence | Potency, µM (doses to about 77.5 µM), hits mostly inhibitors | 0.074% of 350,000 active | AID 485281; further: nearly all actives have a fitted effect of over 20% in size
Target sequence (P02791 2-175 limits assumed): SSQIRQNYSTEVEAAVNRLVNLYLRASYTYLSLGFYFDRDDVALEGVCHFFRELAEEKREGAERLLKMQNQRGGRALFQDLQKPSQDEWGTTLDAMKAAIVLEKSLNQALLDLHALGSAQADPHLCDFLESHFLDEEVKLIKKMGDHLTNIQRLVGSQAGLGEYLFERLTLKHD
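Apoferritin-based anesthetic binding model; compound displacement of fluorescent 1-AMA measured as endpoint fluorescence after 10 minutes at room temperature, scaled to free-ligand and complex controls.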
rTrxR1 inhibitor: inhibitors of rat thioredoxin reductase 1 | O89049 | recombinant rTrxR1, NADPH fluorescence consumption, selenite substrate | 1% of 390,000 active | Potency, µM (titrated, usually from 114 µM), hits mostly inhibitors; further: nearly all actives have a fitted effect of over 65% in size
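Rat TrxR1 (90 nM in the dispensed reagent) was pre-reduced with 400 uM NADPH for 5 min at room temperature, then incubated with compound for 15 min. After 400 uM selenite was added, NADPH fluorescence (Ex 340/Em 450 nm) was followed for 8 min.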
PKM2 act: PKM2 (human) enzyme activation; AID 1631; purified PKM2, Kinase-Glo ATP luminescence, activation; response scale: 0% is enzyme alone, no compound; Potency, µM (top dose mostly 57.5 µM), hits mostly activators; P14618; 0.34% of 260,000 active; further: nearly all actives have a fitted effect of over 55% in size
Target sequence (P14618 whole entry, looked up): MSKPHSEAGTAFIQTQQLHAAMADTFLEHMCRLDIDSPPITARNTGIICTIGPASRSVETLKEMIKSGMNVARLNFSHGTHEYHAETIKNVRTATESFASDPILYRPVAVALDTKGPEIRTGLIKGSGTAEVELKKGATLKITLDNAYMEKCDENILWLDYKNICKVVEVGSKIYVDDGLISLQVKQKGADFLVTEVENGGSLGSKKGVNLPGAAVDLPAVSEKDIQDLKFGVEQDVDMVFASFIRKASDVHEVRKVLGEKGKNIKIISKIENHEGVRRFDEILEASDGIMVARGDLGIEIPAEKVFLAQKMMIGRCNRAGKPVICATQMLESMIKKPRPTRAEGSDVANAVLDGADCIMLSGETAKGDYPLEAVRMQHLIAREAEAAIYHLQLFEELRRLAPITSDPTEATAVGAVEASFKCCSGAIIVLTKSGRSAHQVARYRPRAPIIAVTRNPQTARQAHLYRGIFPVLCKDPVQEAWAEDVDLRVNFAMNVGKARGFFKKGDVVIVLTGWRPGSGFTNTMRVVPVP
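Purified hPK-M2 (>95% pure) converted ADP (0.1 mM final) to ATP with 0.5 mM PEP in 50 mM imidazole pH7.2, KCl, MgCl2, Tween 20, BSA; 1 h at room temperature. ATP detected by Kinase-Glo luminescence.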
IDH1 R132H inh: inhibitors of human mutant IDH1 R132H; O75874; IDH1-R132H enzyme, NADPH consumption, diaphorase/resazurin fluorescence; Potency, µM (top dose mostly 76.6 µM), most hits filed as inhibitors; 0.093% of 390,000 active; further: nearly all actives have a fitted effect of over 65% in size
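IDH1-R132H (0.5 ug/mL dispensed) in pH 7.5 Tris buffer was preincubated 30 min with compound, then given a substrate mix of 0.016 mM NADPH and 2 mM alpha-KG for 80 min at room temperature; remaining NADPH was read by diaphorase/resazurin fluorescence.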
Numbers stand for hits. The call rests on the fitted dose curve; in most records, active means well fitted curve in the direction sought with a large enough effect; inconclusive means small, poorly fitted or top-dose-only effect, or another doubt; inactive means no such curve, though single readings can be large; an effect the other way counts as inactive or inconclusive.

Results for O=C1C(=Cc2ccco2)CCC1=Cc1ccco1 ?
TrxR1 substrate: inactive; rTrxR1 inhibitor: 2.8µM; IDH1 R132H inh: inactive

Results for Cc1cc2c(cc1C)N[C@]1(C[C@H]3CCCC(=O)N4CC[C@@H](C1)[C@@H]34)C(=NC1CCCCC1)N2 ?
TrxR1 substrate: inactive; rTrxR1 inhibitor: inactive

Results for CCOc1ccccc1NC(=O)Nc1ccc2c(c1)OCO2 ?
GALK inhibitor: inactive; TrxR1 substrate: inactive; Anesthetic bind: inactive; rTrxR1 inhibitor: inactive; PKM2 act: inactive; IDH1 R132H inh: inactive

Results for Cn1cnc([N+](=O)[O-])c1Sc1ncccc1N ?
GALK inhibitor: inactive; TrxR1 substrate: inactive; Anesthetic bind: inactive; rTrxR1 inhibitor: 35µM; PKM2 act: inactive; IDH1 R132H inh: inactive

Results for O/N=C(/CI)c1ccc2ccccc2c1 ?
TrxR1 substrate: inactive; rTrxR1 inhibitor: inconclusive

What do the screens show for `O=C1C2C3C=CC(CC3)C2C(=O)N1c1ccc(F)cc1` (configuration not stated)?
GALK inhibitor: inactive; TrxR1 substrate: inactive; Anesthetic bind: inconclusive; rTrxR1 inhibitor: inactive; PKM2 act: inactive; IDH1 R132H inh: inactive

How did CC(C)(C)c1ccc(C(=O)C[n+]2ccccc2Cl)cc1 do in these assays?
TrxR1 substrate: inactive; rTrxR1 inhibitor: inactive

What do the screens show for `N#CC1=C(N)C(C#N)(C#N)C(c2cccnc2)C2CCCC=C12` (configuration not stated)?
GALK inhibitor: inactive; Anesthetic bind: inactive; PKM2 act: inactive

What do the screens show for `N.N.O=C(O)C1(C(=O)O)CCC1.[Pt+2]`?
TrxR1 substrate: inactive; rTrxR1 inhibitor: 0.95µM

What do the screens show for `COc1cccc(/C=C/c2nccc3ccccc23)c1OC`?
TrxR1 substrate: inactive; rTrxR1 inhibitor: inactive

What do the screens show for `COC(=O)c1ccc([C@@H]2Nc3c(OC)ccc(C)c3[C@@H]3C=CC[C@@H]32)cc1`?
TrxR1 substrate: inactive; Anesthetic bind: inactive; rTrxR1 inhibitor: 56µM; IDH1 R132H inh: inactive

How did CCOC(=O)C1=C(O)/C(=C\c2ccc(CNS(=O)(=O)c3ccc(Br)cc3)o2)N=C1C do in these assays?
GALK inhibitor: inactive; TrxR1 substrate: inactive; Anesthetic bind: inactive; rTrxR1 inhibitor: 14µM; PKM2 act: inactive; IDH1 R132H inh: inactive

How did O=C(COc1ccccc1C(=O)Nc1cccc(F)c1)Nc1ccc(Br)cc1 do in these assays?
TrxR1 substrate: inactive; rTrxR1 inhibitor: inactive

What do the screens show for `COc1ccc(CNC(=O)COC(=O)c2cc(-c3ccco3)nc3ccccc23)cc1`?
GALK inhibitor: inactive; Anesthetic bind: inactive; PKM2 act: inactive

How did COc1ccc(S(=O)(=O)N2CCCCCC2)cc1C(=O)OCc1c(C)noc1C do in these assays?
GALK inhibitor: inactive; TrxR1 substrate: inactive; Anesthetic bind: inconclusive; rTrxR1 inhibitor: inactive; PKM2 act: inactive; IDH1 R132H inh: inactive

How did CCN(CC)CCCOc1cc2nc(N3CCCN(C)CC3)nc(NC3CCN(C)CC3)c2cc1OC do in these assays?
TrxR1 substrate: inactive; rTrxR1 inhibitor: inactive

What do the screens show for `CCc1ccc(-n2nc(CO)c(C(=O)NC(C)c3ccc(Cl)cc3)n2)cc1` (configuration not stated)?
TrxR1 substrate: inactive; Anesthetic bind: inactive; rTrxR1 inhibitor: inconclusive; IDH1 R132H inh: inactive

How did CCN(CCCN(C)C)c1ccc(/C=C/c2ccnc3ccccc23)cc1 do in these assays?
TrxR1 substrate: inactive; rTrxR1 inhibitor: inconclusive

Results for CCCCN(C(=O)c1cc(-c2ccco2)nc2ccccc12)c1c(N)n(CCCC)c(=O)[nH]c1=O ?
TrxR1 substrate: inactive; rTrxR1 inhibitor: inconclusive; IDH1 R132H inh: inactive

Results for CCOC(=O)c1ccccc1NC(=O)N1CCCn2nc(C)cc21 ?
TrxR1 substrate: inactive; Anesthetic bind: inactive; rTrxR1 inhibitor: inactive; IDH1 R132H inh: inactive

What do the screens show for `CNc1ccc(Br)cc(C(=O)/C=C/c2cccc(Cl)c2Cl)c1=O`?
GALK inhibitor: inactive; TrxR1 substrate: inactive; Anesthetic bind: inactive; rTrxR1 inhibitor: 11µM; PKM2 act: inactive; IDH1 R132H inh: inactive

Results for N#Cc1cc([N+](=O)[O-])c(-n2nnc3ccccc32)c([N+](=O)[O-])c1 ?
GALK inhibitor: inactive; TrxR1 substrate: inactive; Anesthetic bind: inactive; rTrxR1 inhibitor: 15.8µM; PKM2 act: inactive; IDH1 R132H inh: inactive

How did Cc1ccc(C)c(Nc2nn3c(=O)c4ccc(C(=O)N(C)Cc5ccccc5)cc4nc3s2)c1 do in these assays?
TrxR1 substrate: inactive; Anesthetic bind: inactive; rTrxR1 inhibitor: inactive; IDH1 R132H inh: inactive

How did Cc1cccc(-c2nc(CS(=O)CC(=O)NC3CCCC3)c(C)o2)c1 (configuration not stated) do in these assays?
GALK inhibitor: inactive; TrxR1 substrate: inactive; Anesthetic bind: inactive; rTrxR1 inhibitor: inconclusive; PKM2 act: inactive; IDH1 R132H inh: inactive

How did O=C(N/N=C/c1ccc(N2CCOCC2)o1)c1cccc(F)c1 do in these assays?
GALK inhibitor: inactive; TrxR1 substrate: inactive; Anesthetic bind: inactive; rTrxR1 inhibitor: 11.2µM; PKM2 act: inactive; IDH1 R132H inh: inactive

What do the screens show for `O=Cc1[nH]c2ccccc2c1N(C(=O)CCl)c1ccc([N+](=O)[O-])cc1`?
GALK inhibitor: inactive; TrxR1 substrate: inactive; Anesthetic bind: inactive; rTrxR1 inhibitor: 11µM; PKM2 act: inactive; IDH1 R132H inh: inactive

Results for Cc1[nH]n(-c2ncc(-c3ccccc3)s2)c(=O)c1C(c1ccc(Cl)cc1)C(C#N)C#N (configuration not stated) ?
GALK inhibitor: inactive; TrxR1 substrate: inactive; Anesthetic bind: inactive; rTrxR1 inhibitor: 22µM; PKM2 act: inactive; IDH1 R132H inh: inactive

How did O=C(NN1C(=O)/C(=C/C=C/c2ccco2)SC1=S)c1ccccc1O do in these assays?
GALK inhibitor: inactive; TrxR1 substrate: inactive; Anesthetic bind: inactive; rTrxR1 inhibitor: 56µM; PKM2 act: inconclusive; IDH1 R132H inh: inactive

How did COC(=O)C1=C(O)/C(=C\c2ccc(CNS(=O)(=O)c3ccc(Cl)cc3)o2)N=C1C do in these assays?
GALK inhibitor: inactive; TrxR1 substrate: inactive; Anesthetic bind: inactive; rTrxR1 inhibitor: 28µM; PKM2 act: inactive; IDH1 R132H inh: inactive
